Drawing on PubChem BioAssay, this text covers fold change, cell count and z-score for 20 compounds.

Assay [1] is described as follows: sensitizers of A549 cells to miR-34 induction, primary screen, imaging, A549 dox-inducible miR-34, nuclei and caspase counts (AID 1347080). Note: test concentration not given here. The conditions noted are these: A549 miR-34 inducible, Hoechst nuclei count, 48 h.
Assay [2] can be described thus: survival rescue of mitochondrial mutant cells in low glucose, primary screen, MELAS cybrids, Rieske KO mouse fibroblasts, CellTiter-Glo (AID 1508586;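 active = mean z-score across replicates of 1.96 or higher in either the MELAS or the Rieske mutant cell line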;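 note: test concentration not given here; z relative to plate mean and SD of compound and empty wells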). Background: In ATP-based viability assays light output follows the ATP content of the culture.
Assay [3] is described as follows: viability rescue of complex I mutant cybrids, primary screen, cell-based, galactose medium, ATP luminescence (AID 1645843;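 active = z-score of at least 1.8 in each of two replicates, scored against plate mean and spread of sample wells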;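 note: positive z means more ATP and so rescue of galactose-driven cybrid death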). Conditions: complex I mutant cybrid cells, 72 h, stronger effect = higher value.
Setting [4] is: stronger effect = lower value, cell number ratio, induced over uninduced.
[5] abbreviates: measured here: relative caspase fold change +Dox/-Dox.
Setting [6] is: measured here: total cells with miR-34 induction, stronger effect = lower value.
[7] abbreviates: measured here: total cells without miR-34 induction.
[8] abbreviates: MELAS cybrid survival, CellTiter-Glo 48 h, stronger effect = higher value.
[9] abbreviates: Rieske KO mouse fibroblast survival, CellTiter-Glo 72 h.

Values joined by “and” are separate entries in the source; they are usually repeats but may differ in a detail not shown here. Equal entries are not always repeated. Active and inactive are the calls of the source.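 Rule for the calls, unless noted: active = compounds whose cell count with miR-34 switched on is under 0.7 times the count with it off; inactive = the rest.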

Turning to `CCOC(=O)C(CCc1ccccc1)NC(C)C(=O)N1C(C(=O)O)CC2CCCC21` (stereo not given), the fold change was 0.892 (inactive) and 0.893 (inactive) in assay [1] (setting [4]); 1.7 and 1.12 in assay [1] (setting [5]). Besides, the cell count in assay [1] (setting [6]) was 8500 and 7970; in assay [1] (setting [7]), 9530 and 8920. For the same compound, the values for the z-score in assay [2] (setting [8]), in assay [2] (setting [9]) and in assay [3] were -0.00441 (inactive), 0.321 and 0.52 (inactive), respectively.

As to `O=C(Nc1ccc(I)cc1)NC1CCCCC1`, the fold change in assay [1] (setting [4]) is 0.864 (inactive); in assay [1] (setting [5]) it was 0.498. The results for the cell count in assay [1] (setting [6]) and in assay [1] (setting [7]) were 7960 and 9220, respectively. Further, the z-score is 0.185 (inactive) in assay [2] (setting [8]), -0.338 in assay [2] (setting [9]) and 1.05 (inactive) in assay [3].

In the case of `Cc1nc(-c2ccnc(N)n2)cn1Cc1c(Cl)cccc1Cl`, the fold change is 0.853 (inactive) in assay [1] (setting [4]) and 0.94 in assay [1] (setting [5]). Besides, the results for the cell count in assay [1] (setting [6]) and in assay [1] (setting [7]) were 7950 and 9330, respectively. In addition, the z-score in assay [2] (setting [8]) is -0.789 (inactive); in assay [2] (setting [9]) it was 0.727; in assay [3], -0.225 (inactive).

Take `O=[N+]([O-])c1ccc(-c2ccn[nH]2)cc1`: the fold change was 0.922 (inactive) in assay [1] (setting [4]) and 0.744 in assay [1] (setting [5]). Besides, the cell count in assay [1] (setting [6]) is 8360; in assay [1] (setting [7]) it was 9070. In addition, the z-score in assay [2] (setting [8]) is -0.915 (inactive); in assay [2] (setting [9]) it was -0.293; in assay [3] it was 0.59 (inactive).

With `O=C(Nc1n[nH]c(-c2ccccc2)n1)N1CCN(c2ccc(F)cc2)CC1`, the fold change was 0.826 (inactive) in assay [1] (setting [4]) and 1.21 in assay [1] (setting [5]). Besides, the cell count in assay [1] (setting [6]) was determined as 6770; in assay [1] (setting [7]), 8190. The z-score in assay [2] (setting [8]) is -0.373; in assay [2] (setting [9]) it was 4.03; in assay [3], 0.11 (inactive).

As for `CN(Cc1noc(C2CCCC2)n1)C(=O)c1nc(=O)[nH]c2ccccc12`, the figures for the fold change in assay [1] (setting [4]) and in assay [1] (setting [5]) were 0.914 (inactive) and 1.01, respectively. Moreover, the cell count was found to be 8520 in assay [1] (setting [6]) and 9320 in assay [1] (setting [7]). Moreover, the figures for the z-score in assay [2] (setting [8]), in assay [2] (setting [9]) and in assay [3] were -0.339 (inactive), 0.124 and -0.525 (inactive), respectively.

As for `CN(C)CCC=C1c2ccccc2COc2ccc(CC(=O)O)cc21`, the fold change in assay [1] (setting [4]) is 0.912 (inactive) and 0.919 (inactive); in assay [1] (setting [5]) it was 1.41 and 0.942. Further, the cell count in assay [1] (setting [6]) is 9480 and 9680; in assay [1] (setting [7]) it was 10400 and 10500. Further, the z-score in assay [2] (setting [8]) was -0.314 (inactive); in assay [2] (setting [9]), 0.569; in assay [3] it was 1.25 (inactive).

Take `O=C(Nc1cc(Br)c(O)c(Br)c1)c1ccccc1`: the fold change in assay [1] (setting [4]) was 0.856 (inactive); in assay [1] (setting [5]) it was 0.708. Moreover, the results for the cell count in assay [1] (setting [6]) and in assay [1] (setting [7]) were 7950 and 9290, respectively. Besides, the z-score is 0.106 (inactive) in assay [2] (setting [8]), -0.271 in assay [2] (setting [9]) and 0.2 (inactive) in assay [3].

In the case of `CCC1OC(=O)C(C)C(OC2C[C@@](C)(OC)C(O)C(C)O2)C(C)C(OC2OC(C)CC(N(C)C)C2O)[C@](C)(OC)CC(C)C(=O)C(C)C(O)[C@]1(C)O` (stereo not given in full), the fold change in assay [1] (setting [4]) is 0.943 (inactive) and 0.989 (inactive); in assay [1] (setting [5]), 1.76 and 0.873. For the same compound, the cell count was 9620 and 10500 in assay [1] (setting [6]); 10200 and 10600 in assay [1] (setting [7]). In addition, the figures for the z-score in assay [2] (setting [8]), in assay [2] (setting [9]) and in assay [3] were -0.386 (inactive), 0.552 and -0.175 (inactive), respectively.

Take `c1ccc(-c2noc(-c3cccc4cccnc34)n2)nc1`: the fold change in assay [1] (setting [4]) was 0.892 (inactive); in assay [1] (setting [5]), 1.13. Moreover, the values for the cell count in assay [1] (setting [6]) and in assay [1] (setting [7]) were 7790 and 8740, respectively. Besides, the z-score is -0.283 (inactive) in assay [2] (setting [8]), 1.05 in assay [2] (setting [9]) and 0.93 (inactive) in assay [3].

Consider `CCn1c2ccccc2c2cc(CNC)ccc21`, for which the fold change is 0.848 (inactive) in assay [1] (setting [4]) and 0.773 in assay [1] (setting [5]). Further, the figures for the cell count in assay [1] (setting [6]) and in assay [1] (setting [7]) were 7330 and 8640, respectively. Moreover, the z-score in assay [2] (setting [8]) was 0.644 (inactive); in assay [2] (setting [9]) it was -0.0619; in assay [3] it was -0.915 (inactive).

In the case of `Nc1ncccc1OCc1ccccc1`, the figures for the fold change in assay [1] (setting [4]) and in assay [1] (setting [5]) were 0.764 (inactive) and 0.403, respectively. Besides, the cell count worked out at 7870 in assay [1] (setting [6]) and 10300 in assay [1] (setting [7]). Besides, the z-score is -0.968 (inactive) in assay [2] (setting [8]), -0.912 in assay [2] (setting [9]) and -0.165 (inactive) in assay [3].

With `COc1ncccc1-c1cnn(CC(=O)Nc2cc(-c3ccccn3)nn2C)c1`, the results for the fold change in assay [1] (setting [4]) and in assay [1] (setting [5]) were 0.961 (inactive) and 0.557, respectively. The values for the cell count in assay [1] (setting [6]) and in assay [1] (setting [7]) were 9520 and 9900, respectively. Besides, the figures for the z-score in assay [2] (setting [8]), in assay [2] (setting [9]) and in assay [3] were -0.417 (inactive), 0.201 and -0.56 (inactive), respectively.

`CNCc1ccccc1-c1cccs1`: the fold change was 0.861 (inactive) in assay [1] (setting [4]) and 0.648 in assay [1] (setting [5]). Moreover, the figures for the cell count in assay [1] (setting [6]) and in assay [1] (setting [7]) were 8130 and 9440, respectively. Also, the z-score is -0.43 (inactive) in assay [2] (setting [8]), -0.443 in assay [2] (setting [9]) and 0.065 (inactive) in assay [3].

For the compound `Cc1nsc(NC(=O)N2CCCCC2c2nc(C(C)C)no2)n1` (stereo not given), the fold change is 0.906 (inactive) in assay [1] (setting [4]) and 1.98 in assay [1] (setting [5]). The cell count in assay [1] (setting [6]) came out at 9100; in assay [1] (setting [7]) it was 10000. The z-score is -0.274 (inactive) in assay [2] (setting [8]), -0.381 in assay [2] (setting [9]) and -0.525 (inactive) in assay [3].

In the case of `O=C(O)COc1cccc2ccccc12`, the fold change is 0.847 (inactive) in assay [1] (setting [4]) and 0.59 in assay [1] (setting [5]). Further, the cell count is 7750 in assay [1] (setting [6]) and 9150 in assay [1] (setting [7]). For the same compound, the z-score in assay [2] (setting [8]) was -0.276 (inactive); in assay [2] (setting [9]), 0.135; in assay [3], 0.555 (inactive).

`Cc1nnc(NC(=O)NCC(c2ccccc2)c2ccccc2)s1`: the fold change is 0.837 (inactive) in assay [1] (setting [4]) and 0.947 in assay [1] (setting [5]). In addition, the cell count in assay [1] (setting [6]) is 7790; in assay [1] (setting [7]), 9310. The z-score in assay [2] (setting [8]) was 0.623 (inactive); in assay [2] (setting [9]) it was 1.94; in assay [3] it was 1.01 (inactive).

On to `c1ccc(CN2CCC(Nc3ncnc4sccc34)CC2)nc1`, for which the fold change in assay [1] (setting [4]) was 0.895 (inactive); in assay [1] (setting [5]), 1.42. Besides, the cell count is 5240 in assay [1] (setting [6]) and 5860 in assay [1] (setting [7]). Moreover, the z-score in assay [2] (setting [8]) was -0.277 (inactive); in assay [2] (setting [9]), -0.421; in assay [3] it was -0.58 (inactive).

Regarding `Cn1nc(C(C)(C)C)cc1NC(=O)Nc1ccc(Cl)cc1`, the fold change in assay [1] (setting [4]) was 0.806 (inactive); in assay [1] (setting [5]), 1.05. Also, the results for the cell count in assay [1] (setting [6]) and in assay [1] (setting [7]) were 7030 and 8720, respectively. Also, the z-score is 1.19 (inactive) in assay [2] (setting [8]), -0.375 in assay [2] (setting [9]) and 0.155 (inactive) in assay [3].

In the case of `OCC(O)COc1ccc(Cl)cc1` (stereo not given), the fold change in assay [1] (setting [4]) is 0.886 (inactive); in assay [1] (setting [5]), 0.44. Further, the cell count in assay [1] (setting [6]) was 8700; in assay [1] (setting [7]), 9820. For the same compound, the z-score in assay [2] (setting [8]) was 0.325 (inactive); in assay [2] (setting [9]), 0.457; in assay [3], 0.62 (inactive).
